Experimental data reported in PubChem BioAssay (NCATS).
Inconclusive results are not listed. The source made the active and inactive calls. The call rests on the fitted dose curve; in most records, active means well fitted curve in the direction sought with a large enough effect; inconclusive means small, poorly fitted or top-dose-only effect, or another doubt; inactive means no such curve, though single readings can be large; an effect the other way counts as inactive or inconclusive.

Assays:
[1] = SDT Cancer Cell Toxicity qHTS against the NCATS CANVASS Library (AID 1347365);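 further: SDT canine glioma cells 500 per well in 1536 well plates; nearly all actives have a fitted effect of over 60% in size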
Source text: Natural products and their derivatives continue to be wellsprings of nascent therapeutic potential. However, many laboratories have limited resources for biological evaluation, leaving their previously isolated or synthesized compounds largely or completely untested. To address this issue, the Canvass library of natural products was assembled (https://tripod.nih.gov/canvass), in collaboration with academic and industry researchers, for quantitative high-throughput screening (qHTS) across a diverse set of cell-based and biochemical assays. […] The library was formatted into 1536-well plates and evaluated in 50 qHTS (in an 11-pnt concentration series) bioassays with broad scope of disease-relevant mechanisms. The resulting data set from 50 different assays was then systematically analyzed to identify overall trends and specific natural products with interesting biological activities. […] This assay uses ATP (luminescence) content to measure the cytotoxiciy of compounds on SDT dog glioma cancer cell line. […]
Cancer Cell Toxicity qHTS protocol: for cell lines G06, J3T, and SDT. […] Luminescence signal was acquired via the ViewLux plate reader (PerkinElmer) using a clear emission filter, 2 sec exposure, and 1x binning settings.

[2] = KB-3-1 Cancer Cell Toxicity qHTS against the NCATS CANVASS Library (AID 1347366); conditions: KB-3-1 viability, CellTiter-Glo luminescence, 72 h; at 46.1 µM (top of the series); further: nearly all actives have a fitted effect of over 75% in size
Source text: Natural products and their derivatives continue to be wellsprings of nascent therapeutic potential. However, many laboratories have limited resources for biological evaluation, leaving their previously isolated or synthesized compounds largely or completely untested. To address this issue, the Canvass library of natural products was assembled (https://tripod.nih.gov/canvass), in collaboration with academic and industry researchers, for quantitative high-throughput screening (qHTS) across a diverse set of cell-based and biochemical assays. The pure (>85% purity by liquid chromatography/mass spectrometry [LC/MS]) Canvass library of 346 natural products were submitted by 45 academic laboratories and companies around the world. We collected pure natural products to circumvent deconvolution and structure elucidation due to time and resource limitations. The library was formatted into 1536-well plates and evaluated in 50 qHTS (in an 11-pnt concentration series) bioassays with broad scope of disease-relevant mechanisms. The resulting data set from 50 different assays was then systematically analyzed to identify overall trends and specific natural products with interesting biological activities. […]
Cancer Cell Toxicity qHTS protocol 1. […] Luminescence signal was acquired via the ViewLux plate reader (PerkinElmer) using a clear emission filter, 1 sec exposure, and 1x binning settings.

[3] = qHTS for ATAD5 Agonist screened against the NCATS CANVASS Library (AID 1347367);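 further: luciferase reporter driven by ATAD5 which rises upon DNA damage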
Outline: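 HEK293T-ATAD5 luc reporter; 2000 cells/well; 5hr settle; cpd 11-pt qHTS; 16hr 37C 5% CO2 dark; viability by CellTiter-Fluor (AFC fluorescence); then luciferase luminescence, 30min RT.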

[4] = G06 Cancer Cell Toxicity qHTS against the NCATS CANVASS Library (AID 1347368); further: nearly all actives have a fitted effect of over 60% in size
Outline: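 Quantitative HTS in G06 cells (dog glioma): 72 hr treatment, 11 concentrations, then ATP-based luminescent viability readout; bortezomib 0.1 nM–4.6 uM final as reference.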

[5] = MCF7 Cancer Cell Toxicity qHTS against the NCATS CANVASS Library (AID 1347369); conditions: MCF7 viability, ATP luminescence (CellTiter-Glo), 72 h; at 46 µM (top of the series)
Outline: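 Cells seeded at 500/well, then compound pinned. Plates incubated 72 hr at 37C, 5% CO2. CellTiterGlo added; luminescence read.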

[6] = qHTS for ATAD5 Antagonist screened against the NCATS CANVASS Library (AID 1347370);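 further: HEK293T cells carrying an ATAD5 luciferase reporter co-treated with 10 µM 5-fluorouridine; nearly all actives have a fitted effect of over 65% in size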
Outline: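 HEK293T-ATAD5 luc reporter, 2000 cells/well; 5hr attach; cpd + 10 uM 5-FUrd; 16hr 37C, 5% CO2. Readouts: CellTiter-Fluor fluorescence (1hr), then Amplite luciferase luminescence (30min RT).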

[7] = J3T Cancer Cell Toxicity qHTS against the NCATS CANVASS Library (AID 1347371);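 further: J3T is a canine glioma cancer cell line seeded at 500 cells per well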
Outline: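 ATP-based cytotoxicity in canine J3T cells: 72 hr exposure at 37C, 11-point titration, CellTiterGlo luminescent detection.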

[8] = target: Nuclear receptor subfamily 1 group I member 3 (Homo sapiens) (UniProt Q14994); test: qHTS for Constitutive Androstane Receptor (CAR) Antagonist screened against the NCATS CANVASS Library (AID 1347372);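 further: cells stimulated with 50 nM CITCO agonist so inhibition reflects antagonism; luciferase from CYP2B6 promoter reporter driven by hCAR in HepG2 cells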
Source text: Natural products and their derivatives continue to be wellsprings of nascent therapeutic potential. However, many laboratories have limited resources for biological evaluation, leaving their previously isolated or synthesized compounds largely or completely untested. To address this issue, the Canvass library of natural products was assembled (https://tripod.nih.gov/canvass), in collaboration with academic and industry researchers, for quantitative high-throughput screening (qHTS) across a diverse set of cell-based and biochemical assays. […] The library was formatted into 1536-well plates and evaluated in 50 qHTS (in an 11-pnt concentration series) bioassays with broad scope of disease-relevant mechanisms. The resulting data set from 50 different assays was then systematically analyzed to identify overall trends and specific natural products with interesting biological activities. […]
Material: A double-stable (hCAR and CYP2B6-2.2kb) transfected cell line, derived from human hepatoma (HepG2) cells, was utilized for the duration of the quantitative high-throughput screens. […] A first readout of fluorescence signal was acquired via the ViewLux (PerkinElmer) plate reader using a FITC dichroic mirror, excitation 405/10 nm filter, and emission 540/25 nm filter; and using 65 light energy, 1 second exposure, and 2x binning settings. […]

[9] = target: Nuclear receptor subfamily 1 group I member 3 (Homo sapiens) (UniProt Q14994); test: qHTS for Constitutive Androstane Receptor (CAR) Agonist screened against the NCATS CANVASS Library (AID 1347373);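 further: every well also contained 1.5 µM PK11195 alongside the test compound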
Outline: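 In an 11-point concentration series, compounds were incubated 24hr with HepG2 cells carrying hCAR and a CYP2B6-2.2kb reporter, with PK11195 at 1.5uM final. A CellTiter-Fluor viability read preceded the ONE-Glo luminescence read.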

[10] = qHTS for Hypoxia signaling pathway (HIF-1) antagonists against the NCATS CANVASS Library (AID 1347374);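 further: HRE-bla ME-180 cells stimulated with cobalt chloride to stabilize HIF-1alpha; nearly all actives have a fitted effect of over 60% in size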
Source text: Natural products and their derivatives continue to be wellsprings of nascent therapeutic potential. However, many laboratories have limited resources for biological evaluation, leaving their previously isolated or synthesized compounds largely or completely untested. To address this issue, the Canvass library of natural products was assembled (https://tripod.nih.gov/canvass), in collaboration with academic and industry researchers, for quantitative high-throughput screening (qHTS) across a diverse set of cell-based and biochemical assays. […] We collected pure natural products to circumvent deconvolution and structure elucidation due to time and resource limitations. The library was formatted into 1536-well plates and evaluated in 50 qHTS (in an 11-pnt concentration series) bioassays with broad scope of disease-relevant mechanisms. The resulting data set from 50 different assays was then systematically analyzed to identify overall trends and specific natural products with interesting biological activities. […] The compounds were also tested for auto fluorescence that may interfere with the biological target readout resulting in potential false positives and/or negatives. […]
HIF-1 antagonist assay protocol: 1. […] The fluorescence intensity was obtained using the EnVision (PerkinElmer, Shelton, CT) plate reader using a 405 nm excitation, and 460 and 530 nm emission filters. […]

Measured: outcome

Nuclear receptor subfamily 1 group I member 3 (Homo sapiens), sequence (Q14994 whole entry, looked up): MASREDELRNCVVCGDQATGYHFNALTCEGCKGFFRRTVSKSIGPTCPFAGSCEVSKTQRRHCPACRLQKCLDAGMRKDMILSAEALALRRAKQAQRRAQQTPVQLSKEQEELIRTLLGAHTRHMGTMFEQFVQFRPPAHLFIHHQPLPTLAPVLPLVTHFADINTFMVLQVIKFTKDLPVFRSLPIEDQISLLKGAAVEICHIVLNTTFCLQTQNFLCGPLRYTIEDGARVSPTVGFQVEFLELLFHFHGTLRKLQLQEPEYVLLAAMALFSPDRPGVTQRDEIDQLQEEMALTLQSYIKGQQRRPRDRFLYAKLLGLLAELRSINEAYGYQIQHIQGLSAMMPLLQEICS

CN(C)CCc1c[nH]c2ccccc12
inactive: all assays above
